# Only some compounds are listed: those with a hit (about 3.8% of all), similar ones and a draw of the others.
# GCN5L2 inh-1 = qHTS Assay for Inhibitors of GCN5L2 | GCN5L2 HAT assay, ThioGlo1 CoA-SH fluorescence | 0.21% of 390,000 active | Potency, µM (doses to about 58.9 µM), for inactives: at the highest dose activity change, negative = inhibition, hits mostly inhibitors | AID 504327, 2011 | Histone acetyltransferase KAT2A (Homo sapiens), Q92830; also: potency is read from the fitted curve at half-maximal effect; % is scaled to controls: 0 for no effect and ±100 for the full control effect
#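 qHTS, 1536-well. 20nM enzyme, pH 7.5 HEPES/EDTA/Tween-20 buffer; 15 min compound preinc., RT. Start: 75uM H3(1-25), 70uM AcCoA, 50uM ThioGlo1. Read Ex340/Em540 at t=0 (autofluorescence flag) and t=20 min.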
# Sfp PPTase inh = qHTS Assay for Inhibitors of Bacillus subtilis Sfp phosphopantetheinyl transferase (PPTase) | Biochemical Sfp PPTase activity, qHTS | Potency, µM, for the others: largest response in the series, negative = inhibition, most hits filed as inhibitors | 3.5% of 310,000 active | AID 1490, 2009;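 also: the enzyme is Sfp with the accession as filed and its product quenches rhodamine fluorescence; potency is read from the fitted curve at half-maximal effect; 0% = enzyme reaction without inhibitor and -100% = no enzyme wells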
#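 Sfp 15 nM + cpd, 15 min RT; start w/ rhodamine-CoA 5 uM, BHQ-2-YbbR 12.5 uM (final); 50 mM Hepes pH 7.6, 10 mM MgCl2, 0.01% NP-40, 0.01% BSA; read 525/598 nm at 0 and 30 min.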
# VDR inh = Inhibitors of the vitamin D receptor (VDR): qHTS; Vitamin D3 receptor (Homo sapiens), P11473; VDR-SRC2-3 peptide fluorescence polarization, 2 h; Potency, µM, for inactives: max response, negative = inhibition, most hits filed as inhibitors; 0.93% of 400,000 active; AID 504847, 2011; also: potency is read from the fitted curve at half-maximal effect; % is scaled to controls: 0 for no effect and ±100 for the full control effect
# Target sequence (P11473 whole entry, looked up): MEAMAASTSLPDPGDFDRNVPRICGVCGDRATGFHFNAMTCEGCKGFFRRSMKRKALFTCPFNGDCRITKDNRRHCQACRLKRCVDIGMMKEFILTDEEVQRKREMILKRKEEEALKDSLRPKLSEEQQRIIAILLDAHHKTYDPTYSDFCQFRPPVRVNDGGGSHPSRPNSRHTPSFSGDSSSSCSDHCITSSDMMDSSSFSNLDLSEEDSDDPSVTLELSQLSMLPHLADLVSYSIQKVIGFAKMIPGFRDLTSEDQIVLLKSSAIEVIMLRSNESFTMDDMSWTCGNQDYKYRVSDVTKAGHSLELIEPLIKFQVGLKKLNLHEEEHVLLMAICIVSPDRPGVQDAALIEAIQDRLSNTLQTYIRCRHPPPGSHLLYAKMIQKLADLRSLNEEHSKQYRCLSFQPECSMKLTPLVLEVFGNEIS
#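 FP read-out; VDR + SRC2-3 coactivator peptide; 23 nl compound by pintool; 2 h RT incubation; reagents held at 4 deg C, protected from light.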
# GLS inh = qHTS for Inhibitors of Glutaminase (GLS); Glutaminase kidney isoform, mitochondrial (Homo sapiens), O94925; GLS enzymatic activity, qHTS titration; Potency, µM (titrated, usually from 45.5 µM), for inactives: top-dose activity change, negative = inhibition, hits mostly inhibitors; 0.21% of 410,000 active; also: potency is read from the fitted curve at half-maximal effect; % is scaled to controls: 0 for no effect and ±100 for the full control effect
#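 Assay buffer: 45 mM KH2PO4 pH 8.2, 0.02% Tween-20. hKGA acts on L-glutamine (1 mM solution added); product glutamate is reported by an oxidase/peroxidase Amplex Red coupling, with fluorescence taken at baseline and 30 min.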
# TrxR1 substrate = qHTS Assay for Substrates of Mammalian Selenoprotein Thioredoxin Reductase 1 (TrxR1): qHTS | Thioredoxin reductase 1, cytoplasmic (Rattus norvegicus), O89049 | 0.01% of 390,000 active | purified TrxR1 substrate turnover, NADPH consumption readout | AID 588456, 2011 | Potency, µM (highest dose often 114 µM), without a hit: top-dose activity change, negative = substrate turnover; also: potency is read from the fitted curve at half-maximal effect; % is scaled to controls: 0 for no effect and ±100 for the full control effect; nearly all actives have a fitted effect of over 50% in size
#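 Rat TrxR1, dispensed at 90 nM, was prereduced with 400 uM NADPH (final) for 5 min at ~22 deg C, then incubated with compound 15 min before 400 uM selenite. A first-read NADPH fluorescence drop versus no-compound background flagged substrates.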
# TrxR1 inh = qHTS Assay for Inhibitors of Mammalian Selenoprotein Thioredoxin Reductase 1 (TrxR1): qHTS. AID 588453, 2011. recombinant rTrxR1, NADPH fluorescence consumption, selenite substrate. 1% of 390,000 active. Potency, µM (highest dose often 114 µM), without a hit: at the highest dose activity change, negative = inhibition, most hits filed as inhibitors. Thioredoxin reductase 1, cytoplasmic (Rattus norvegicus), O89049; also: potency is read from the fitted curve at half-maximal effect; % is scaled to controls: 0 for no effect and ±100 for the full control effect; nearly all actives have a fitted effect of over 65% in size
#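 Rat TrxR1 (90 nM in the dispensed reagent) was pre-reduced with 400 uM NADPH for 5 min at room temperature, then incubated with compound for 15 min. After 400 uM selenite was added, NADPH fluorescence (Ex 340/Em 450 nm) was followed for 8 min.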
# Sfp PPTase conf = Confirmation qHTS Assay for Inhibitors of Bacillus subtilis Sfp phosphopantetheinyl transferase (PPTase); shares compounds with Sfp PPTase inh; Sfp PPTase enzymatic assay, qHTS titration; Potency, µM (doses to about 114 µM), for the others: at the top dose activity change, negative = inhibition, most hits filed as inhibitors; 79% of 380 active; AID 2701, 2010;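 also: potency is read from the fitted curve at half-maximal effect; plate controls were uninhibited Sfp reaction for no effect and no enzyme control for full effect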
# Target sequence (Q9F4F7 whole entry, looked up): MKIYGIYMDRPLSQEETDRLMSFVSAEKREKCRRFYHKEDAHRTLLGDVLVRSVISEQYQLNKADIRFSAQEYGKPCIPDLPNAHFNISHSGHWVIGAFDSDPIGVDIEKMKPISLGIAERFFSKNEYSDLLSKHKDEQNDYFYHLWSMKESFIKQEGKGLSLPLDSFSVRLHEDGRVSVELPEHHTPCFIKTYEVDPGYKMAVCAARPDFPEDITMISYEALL
# Sfp gel assay = Gel-Based Assay for Inhibitors of Bacillus subtilis Sfp phosphopantetheinyl transferase (PPTase); shares compounds with Sfp PPTase inh; purified Sfp, gel-based phosphopantetheinylation read-out; Potency, µM, usual class: inhibitors; 20% of 210 active;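 active = potency below 100 µM; inconclusive = dose-dependent response but potency above 100 µM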;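 also: band intensities scaled against SCH202676 control wells before curve fitting; potency is an IC50 for inhibitors of Sfp transfer activity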
# GCN5L2 inh-2 = qHTS Assay for Inhibitors of GCN5L2: Hit confirmation; Potency, µM, hits mostly inhibitors; 70% of 140 active; shares compounds with GCN5L2 inh-1; GCN5L2 HAT, ThioGlo1 CoA fluorescence, 20 min
# USP1-UAF1 confirm = Inhibitors of USP1/UAF1: Hit Validation in Primary Assay | shares compounds with VDR inh | Ub-Rhodamine cleavage, fluorescence kinetic read | Potency, µM (top dose mostly 56.8 µM), without a hit: at the top dose activity change, negative = inhibition, hits mostly inhibitors | 50% of 50 active
# VDR confirm = qHTS for Inhibitors of the vitamin D receptor (VDR): Hit Validation in Primary Screen | shares compounds with VDR inh | VDR-coactivator inhibition assay, qHTS confirmation | Potency, µM, hits mostly inhibitors | 89% of 840 active; also: potency is read from the fitted curve at half-maximal effect
# VDR FP = qHTS for Inhibitors of the vitamin D receptor (VDR): Hit Validation using a Fluorescein Assay; shares compounds with VDR inh; VDR-coactivator binding, fluorescein fluorescence polarization; Potency, µM (highest dose often 57.1 µM), for inactives: top-dose activity change, negative = inhibition, actives largely listed as inhibitors; 48% of 840 active; AID 602200, 2012; also: potency is read from the fitted curve at half-maximal effect
# VDR bla = qHTS for Inhibitors of the vitamin D receptor (VDR): Hit Validation using a Beta-Lactamase Assay; shares compounds with VDR inh; VDR beta-lactamase reporter cells, FRET ratio; cells co-treated with VDR agonist LG190178; Potency, µM (doses to about 46.1 µM), inactives show at the top dose activity change, negative = inhibition, actives largely listed as inhibitors; 23% of 840 active; AID 602202, 2012; also: potency is read from the fitted curve at half-maximal effect; % is scaled to controls: 0 for no effect and ±100 for the full control effect
# VDR cytotox = qHTS for Inhibitors of the vitamin D receptor (VDR): Hit Validation using a Cytotoxicity Assay. shares compounds with VDR inh. cytotoxicity counter-screen, cell viability, qHTS. Potency, µM (series often up to 48.3 µM), inactives show at the highest dose activity change, negative = cytotoxicity, usual class: cytotoxic. 18% of 840 active. AID 602204, 2012;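 also: potency is read from the fitted curve at half-maximal effect; plate controls were DMSO for no effect and high-concentration cycloheximide for full effect; nearly all actives have a fitted effect of over 75% in size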
# An asterisk follows results filed as active; i = inactive; ? = inconclusive; / = not tested or not shown; [ ] = another dose, or the depositor's remark. Unless noted, calls follow the shape of the dose curve; as a rule, active = well fitted curve in the direction sought with a large enough effect; inconclusive = small, poorly fitted or top-dose-only effect, or another doubt; inactive = no such curve, though single readings can be large; an effect the other way counts as inactive or inconclusive.
SMILES,GCN5L2 inh-1,Sfp PPTase inh,VDR inh,GLS inh,TrxR1 substrate,TrxR1 inh,VDR confirm,VDR FP,VDR bla,VDR cytotox,others
CCOc1cc(C=O)ccc1O,-7%,/,5%,27%,-11%,-8%,/,/,/,/,
Cc1ccccc1CNC(=O)c1ccc(-c2nc(CS(=O)(=O)c3ccccc3)c(C)o2)cc1,-9%,/,10%,12%,43%,21%,/,/,/,/,
COc1cc(/C=C/[N+](=O)[O-])ccc1O,-10%,?,28µM*,21%,-8%,3.2µM*,30*,?,?,?,
COC(=O)CCC(=O)Nc1sc(Cc2ccccc2)c(C)c1C(N)=O,?,3.2µM*,20µM*,1%,-1%,?,?,?,-2%,19%,
CCOc1ccc(N2C(=O)NC(=O)/C(=C\c3cc(OC)c(OC)cc3[N+](=O)[O-])C2=O)cc1,1%,45µM*,32µM*,-15%,9%[57.1 µM],11µM*,17*,13µM*,26%,6%,
Cc1cc(/C=C2/C(=O)NC(=O)N(c3ccc(Br)cc3)C2=O)c(C)n1C,-10%,6%,23%,3%,5%[57.1 µM],7%[57.1 µM],/,/,/,/,
O=c1[nH]c(=S)n(-c2ccc(Cl)cc2)c(O)c1C=Nc1ccc(N2CCOCC2)cc1,-18%,2%,-19%,3%,-11%,-24%,/,/,/,/,
Cc1cc(C(C#N)c2ccc(Cl)cc2)c(Cl)cc1NC(=O)c1cc(I)cc(I)c1O (configuration not stated),10µM*,?,?,17%,0%,-1%,/,/,/,/,GCN5L2 inh-2=?
Cc1ccccc1N1C(=O)NC(=O)/C(=C\c2ccc3c(c2)CCCN3Cc2ccccc2)C1=O,?,79µM*,40µM*,?,-1%[11.4 µM],-28%[11.4 µM],12*,200%,38%,12%,
O=C1N[C@@H](Cc2ccccc2)C(=O)N2[C@H]1C[C@H]1c3ccccc3N(OOSc3ccccc3)[C@H]12,/,/,1%,1%,1%,4%,/,/,/,/,
O=C(O)Cn1cc(/C=C2\C(=O)NC(=O)N(c3ccc(F)cc3)C2=O)c2ccccc21,-9%,-4%,/,/,/,/,/,/,/,/,
CCCN(CCC)C1CCc2ccc(O)cc2C1 (configuration not stated),-3%,17%,2%,63%,?,21%[57.1 µM],/,/,/,/,
CC/C=C\C/C=C\C/C=C\C/C=C\C/C=C\CCCC(=O)NCCc1ccc(O)c(O)c1,/,-13%,-15%,/,/,/,/,/,/,/,
COc1ccc(N2C(=O)/C(=C/C=C/c3ccccc3[N+](=O)[O-])C(=O)NC2=S)cc1,?,35µM*,22µM*,-32%,5%[57.1 µM],?,3.4*,?,?,-21%,
COc1ccc2[nH]cc(C3=CCNCC3)c2c1,-27%,4%,-1%,/,/,/,/,/,/,/,USP1-UAF1 confirm=53µM*
CC[C@@H]1/C=C/C=C/C[C@H](C)[C@@H](O)[C@](C)(O)C(=O)[C@H](C)[C@@H](O)[C@H](C)C(=O)[C@H](C)[C@@H](O)[C@H](C)/C=C/C(=O)O[C@H]2[C@@H](C)[C@@H](CC1)O[C@@]1(CC[C@@H](C)[C@@H](C[C@H](C)O)O1)[C@@H]2C,-15%,0.0006µM*,?,/,/,/,/,/,/,/,Sfp PPTase conf=0%;Sfp gel assay=i
O=C(O)/C=C/C(=O)c1ccc2c(c1)CCc1ccccc1-2,-23%,/,3.5µM*,?,4%[57.1 µM],?,3.8*,?,?,?,
CCCCC12CN3CC(C)(CN(C1)C3c1ccccn1)C2=O (configuration not stated),1%,/,-3%,-15%,-3%,19%,/,/,/,/,
